This passage reports growth results from PubChem BioAssay (NCI).

The structures appear in SMILES notation. This is part of a sample that, as a whole, favours compounds with a hit. Of some 83,000 tested, about 20% had one in any assay.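 Method: cells in 96-well plates; compound added at one concentration; 48 h incubation; percent growth measured; values under 10 scored active.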 Values without a mark were called inactive. The source made the active and inactive calls.

The assay concerns HOP-92 NSCLC. In words: NCI-60 one-dose screen, 48 h (100 = growth as untreated, 0 = no growth, -100 = all killed). The conditions noted are these: 10 µM unless noted.
Consider `Clc1cccc(Nc2ncnc3ccc(-c4cnc5[nH]ccc5c4)cc23)c1`, for which the growth is 94.5%.

For the compound `Nc1cc(C(=O)NC[C@H]2CN(c3ccc(N4CCC(C(=O)O)CC4)cc3)C(=O)O2)ccc1Cl`, the growth was 98.4%.

With `N#CSCC1CC(O)(c2ccccc2)CC(c2ccc(F)cc2)O1` (stereo not drawn), the growth was 29.6%.

For `CCOC(=O)c1ccc2c(c1)nc(-c1ccccc1)n2C1CCCCC1`, the growth is 91.7%.

On to `Cc1cn(-c2cc(NC(=O)c3cncc(C#Cc4cnc(N)c5ncccc45)c3)cc(C(F)(F)F)c2)cn1`, for which the growth is 43.3%.

On to `CCN(CC)Cc1cc(C=C2C(=O)NC(=S)NC2=O)cc(OC)c1O`, for which the growth was 104%.

`COc1cc(/C=C/C(=O)c2ccc(F)cc2)ccc1OCCCCOc1ccc(/C=C/C(=O)c2c(C)nc3ccccc3c2C)cc1OC`: the growth is 84.5%.

Consider `O=C1/C(=C/c2cccc(F)c2)CN(C(=O)C(Cl)Cl)C/C1=C\c1cccc(F)c1`, for which the growth is -58% (active).

On to `N#Cc1ccc(O)c(C2=NCC(c3ccccc3)O2)c1` (stereo not drawn), for which the growth was 60.6%.

For `N=C(N)c1ccc(-c2ccc(-c3ccccc3)o2)cc1`, the growth is -59.5% (active).

In the case of `COC12C=C/C(=C(/C(=O)OCc3ccncc3)C(=O)CCCCCCCCC3(OC)C=C/C(=C(/C(=O)OCc4ccncc4)C(=O)CCCCCCCC1)O3)O2`, the growth is -48.9% (active).

Turning to `COC(=O)/C=C1/SC(=Nc2cccc(OC)c2)N(CCc2c[nH]c3ccc(O)cc23)C1=O`, the growth was 50.4%.

With `Cn1ccnc1C(=O)/C=C/c1ccc(CC(=O)Nc2cc(C(F)(F)F)cc(C(F)(F)F)c2)cc1`, the growth is 87%.
